21 compounds from PubChem BioAssay (NCATS) can be followed below.

Inconclusive results are not listed. A number with no mark means an inactive call. Activity calls are given as the source filed them. The call rests on the fitted dose curve; in most records, active means well fitted cell-killing curve with a large enough effect; inconclusive means small, poorly fitted or top-dose-only effect, or effect the other way; inactive means no such curve, though single readings can be large or run the other way.
On the % scale 0 is the no-effect control and ±100 the full control effect; potency means the concentration at half of the fitted maximal effect.

This assay is described as follows: qHTS of pediatric cancer cell lines to identify multiple opportunities for drug repurposing: Confirmatory screen for OHS-50 cells (AID 1347128).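 Further: compound exposure lasted 48 h at 37 degrees C; nearly all actives have a fitted effect of over 55% in size.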 Particulars: OHS-50 osteosarcoma cells viability; series mostly up to 45.9 µM; activity change, negative = cytotoxic: at the top concentration. From the text:
Drug repurposing or repositioning has been offered as a strategy for drug development in oncology programs. This approach has special potential for childhood cancers and other rare or orphan diseases, where the expected return on new drug development has been a disincentive to pharmaceuticals.
In this project we exploit the poly-pharmacology of drugs to discover new indications via phenotypic screening of a panel of 19 well-characterized cell lines derived from solid tumors seen in children and adolescents. The goal is to identify approved drugs with previously unrecognized anticancer properties that has the potential to reveal new mechanisms and biological processes involved in carcinogenesis or drug resistance. We employed a titration-based paradigm (quantitative high-throughput screening or qHTS), where all compounds were tested at multiple concentrations for their effect on cell viability. Concentration-response curves (CRCs) were derived directly from the primary screen, and both potency and efficacy values were used to identify compounds with robust bioactivity profiles. We screened the NIH Chemical Genomics Center (NCGC) Pharmaceutical Collection (NPC) and Mechanism Interrogation Plate (MIPE) small molecule collections of approved and investigational compounds against these cell lines; and measured metabolically active cells after 48 hours of compound treatment as a proxy for cell viability.
Assay Submitter: Nathalia J. Martinez, National Center for Advancing Translational Sciences, National Institutes of Health, Rockville, MD, USA; email: natalia.martinez@nih.gov
[1] Shen, M et al. Quantitative high-throughput phenotypic screening of pediatric cancer cell lines identifies multiple opportunities for drug repurposing. Oncotarget 2017 Dec 19;9(4):4758-4772. PMID 29435139.
The cells were obtained from University of North Carolina (UNC), Pediatric Preclinical Testing Program (PPT), and Coriell Institute (CI).
qHTS cell viability assay:
Cells were assayed in growth media at a density of 500-1,000 cells/well. Five microliters of cells were dispensed into 1,536-well, white, solid-bottom, TC-treated plates (Greiner Bio One) using a multidrop dispenser and incubated at 37 degrees C, 5% CO2, under a humidified atmosphere for 5 hours. Twenty-three nanoliters of compounds and controls (neutral control DMSO or positive control bortezomib at final concentration of 2.3 µM) were subsequently transferred by Kalypsys pintool. For primary screens, the MIPE collection was tested at 11-point dilutions (final concentrations range from 0.78 nM to 46 µM) and the NPC collection at 8-point dilutions (final concentrations range from 0.59 nM to 46 µM). Compounds tested in follow-up screens were assayed at 11-point dilutions. Cells were incubated for 48 hours, followed by addition of 3 µL of CellTiter-Glo (Promega). After a 15 min incubation at room temperature, samples were analyzed for luminescence intensity using a ViewLux High-throughput CCD imager equipped with clear filters.
(Quantitative high-throughput screening tests each substance at several concentrations.)
Consider `CN(C)c1ccc(O)c2c1C[C@H]1C[C@H]3[C@H](N(C)C)C(=O)C(C(N)=O)=C(O)[C@@]3(O)C(=O)C1=C2O`, for which the “activity change, negative = cytotoxic” value is 7.32%.

Consider `Oc1ccc(-c2nc(-c3ccc(F)cc3)c(-c3ccncc3)[nH]2)cc1`, for which the Potency was 3690 nM (active).

For the compound `Nc1ccn([C@@H]2O[C@H](CO)[C@@H](O)C2O)c(=O)n1` (stereo partly specified), the “activity change, negative = cytotoxic” value is -0.155%.

On to `O=C1c2c(O)cc(O)cc2OC(c2ccc(O)c(O)c2)C1O` (stereo unspecified), for which the “activity change, negative = cytotoxic” value was -7.03%.

With `C[C@]12CCC(=O)C=C1CC[C@@H]1[C@H]2[C@@H](O)C[C@@]2(C)[C@H]1CC[C@]2(O)C(=O)CO`, the “activity change, negative = cytotoxic” value was -2.1%.

`CC(=O)O[C@H]1C(=O)[C@@]2(C)C([C@H](OC(=O)c3ccccc3)[C@]3(O)C[C@H](OC(=O)[C@H](O)[C@@H](NC(=O)c4ccccc4)c4ccccc4)C(C)=C1C3(C)C)[C@]1(OC(C)=O)CO[C@@H]1C[C@@H]2O` (stereo partly specified): the Potency is 20.8 nM (active).

As to `Cc1nc(Nc2ncc(C(=O)Nc3c(C)cccc3Cl)s2)cc(N2CCN(CCO)CC2)n1`, the “activity change, negative = cytotoxic” value is 9.84%.

Regarding `C=C(c1ccc(C(=O)O)cc1)c1cc2c(cc1C)C(C)(C)CCC2(C)C`, the “activity change, negative = cytotoxic” value was -10.7%.

For the compound `CC(S)C(=O)NCC(=O)O` (stereo unspecified), the “activity change, negative = cytotoxic” value is -7%.

As for `CCCCc1ccc2nc(NC(=O)OC)[nH]c2c1`, the Potency is 329 nM (active).

In the case of `Nc1ncn([C@H]2C[C@H](O)[C@@H](CO)O2)c(=O)n1`, the “activity change, negative = cytotoxic” value is -0.197%.

On to `Nc1nc(OCc2ccccc2)c2[nH]cnc2n1`, for which the “activity change, negative = cytotoxic” value was -24.7%.

As for `O=C(CCc1ccc(O)cc1)c1c(O)cc(O)cc1O`, the “activity change, negative = cytotoxic” value is -5.39%.

On to `CCN(CC)CCOc1ccc(Nc2ncc3cc(-c4c(Cl)cccc4Cl)c(=O)n(C)c3n2)cc1`, for which the Potency is 1310 nM (active).

For the compound `CS(=O)(=O)OCCCCOS(C)(=O)=O`, the “activity change, negative = cytotoxic” value was 4.17%.

Turning to `CCOc1cc(CC(=O)N[C@@H](CC(C)C)c2ccccc2N2CCCCC2)ccc1C(=O)O`, the “activity change, negative = cytotoxic” value is 5.15%.

In the case of `c1cnc2cc3c(cc2n1)C1CNCC3C1`, the “activity change, negative = cytotoxic” value was -0.954%.

Regarding `CCN(CCO)CCCC(C)Nc1ccnc2cc(Cl)ccc12` (stereo unspecified), the “activity change, negative = cytotoxic” value is 1.68%.

Take `Clc1ccc(C(Cn2ccnc2)OCc2ccsc2Cl)c(Cl)c1` (stereo unspecified): the Potency was 11700 nM (active).

With `CC(C)C[C@H](NC(=O)[C@H](Cc1ccccc1)NC(=O)c1cnccn1)B(O)O`, the Potency was 73.7 nM (active).

Regarding `CN(C)c1ccc2nc3ccc(=[N+](C)C)cc-3sc2c1`, the Potency was 8270 nM (active).
